# Artemis inh: Artemis endonuclease inhibitors, primary screen, biochemical, fluorescence intensity, FAM/BHQ-1 hairpin substrate | 30,000 compounds, 0.78% hits | recombinant Artemis, quenched FAM hairpin cleavage fluorescence | inhibition, % at 10 µM | Protein artemis (Homo sapiens), Q96SD1;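 active = at 10 µM dose, at least 30% inhibition, measured as corrected fluorescence normalized to stimulator and neutral control wells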
# Target sequence (Q96SD1 whole entry, looked up): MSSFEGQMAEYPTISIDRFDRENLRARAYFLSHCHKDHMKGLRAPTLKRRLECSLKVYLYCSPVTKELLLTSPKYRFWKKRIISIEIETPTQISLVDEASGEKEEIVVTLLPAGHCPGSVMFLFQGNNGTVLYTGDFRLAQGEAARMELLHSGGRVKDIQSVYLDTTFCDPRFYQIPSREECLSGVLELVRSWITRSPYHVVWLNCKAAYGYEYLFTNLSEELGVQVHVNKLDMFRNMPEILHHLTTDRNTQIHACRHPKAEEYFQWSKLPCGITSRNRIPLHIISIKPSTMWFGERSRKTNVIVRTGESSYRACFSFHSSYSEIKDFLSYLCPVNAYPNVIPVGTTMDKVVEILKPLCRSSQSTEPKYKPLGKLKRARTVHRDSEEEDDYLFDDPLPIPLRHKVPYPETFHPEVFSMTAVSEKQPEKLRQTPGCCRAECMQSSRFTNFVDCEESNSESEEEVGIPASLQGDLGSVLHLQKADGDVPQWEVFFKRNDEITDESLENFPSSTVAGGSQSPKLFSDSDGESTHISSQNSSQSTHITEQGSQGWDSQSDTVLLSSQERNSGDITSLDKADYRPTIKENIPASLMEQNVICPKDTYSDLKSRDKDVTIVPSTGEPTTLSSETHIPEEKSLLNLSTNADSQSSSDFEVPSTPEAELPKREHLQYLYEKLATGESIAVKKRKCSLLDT
# The depositor's hits bear a star. The entries come from a sample that favours hits as a whole.
SMILES,Artemis inh
COc1ccccc1NC(=O)CN1CCN(CC(=O)Nc2ccc(OCc3ccccc3)cc2)CC1,5.0
COCCCNC(=O)C(F)(F)C(F)(F)C(=O)NCCCOC,-2.0
CC1=NOC(=O)/C1=C\c1ccc(-c2cc(Cl)ccc2Cl)o1,36.5*
Cc1nc(-c2c(-c3ccc(O)cc3O)noc2C(F)(F)F)cs1,-1.9
O=C(N/C=N/OCc1ccc(Cl)cc1Cl)NOCc1ncc(C(F)(F)F)cc1Cl,17.7
Nc1nc(CSCCO)nc(Nc2ccccc2)n1,-2.7
CCn1c(SCC(=O)c2ccc(O)c(O)c2)nnc1-c1ccccc1,12.7
CCOc1ccc(OCC)c(NC(=O)C2CCCN(S(=O)(=O)c3cccs3)C2)c1 (centres undefined),-1.9
CCc1ccc2[nH]c3nc(SCc4nnc(-c5ccc(C)cc5)o4)nnc3c2c1,2.0
Cc1ccc2c(c1)c(=O)c1c3n2CCN(C(=O)CCl)C3CC1 (centres undefined),33.8*
Cc1cc(Cl)ccc1OCCCC(=O)NCC1CCCO1 (centres undefined),4.2
Cc1cccc(NC(=O)CC2SC(=O)N(c3ccccc3)C2=O)c1 (centres undefined),1.5
CN(C)/N=C/c1c(O)ccc2ccccc12,-0.7
CN1CCN(CCC(=O)Nc2ccc3c(c2)OCO3)CC1,1.9
Cn1c(-c2ccc(C=O)s2)nc2c3ccccc3c3ccccc3c21,46.1*
CC(C)Cn1c(-c2ccc(C#N)cc2)nc2c1c(=O)[nH]c(=O)n2CC(C)C,1.2
CC(=O)N(/N=C1\Sc2ccccc2C1=O)c1ccccc1C,31.9*
CC(=O)OCCCCON1C(=O)c2ccccc2C1=O,5.8
Cc1ccc(SCC(=O)N2c3ccccc3Sc3ccccc32)cc1,8.1
CCCc1nc2ccccc2c(=O)n1/N=C/c1ccc(O)cc1O,4.6
Cc1nc2c(c(=O)n1CCC1=CCCCC1)c1nc3ccccc3nc1n2/N=C/c1ccco1,41.1*
COc1ccc(Br)cc1/C=N/NC(=O)c1nc(-c2ccccc2)n2c1CCCCC2,30.0*
CCc1ccc(/C=C/C(=O)c2c(C)cc(C)[nH]c2=O)cc1,1.6
Cc1occc1-c1nnc(SCC(=O)Nc2ccccc2)n1C(C)c1ccccc1 (centres undefined),3.1
CC(C)CN(C(=O)c1nn(C)c(=O)c2ccccc12)c1nc2ccccc2s1,2.3
CC1CCN(C(=O)COC(=O)[C@H](C)NS(=O)(=O)/C=C/c2ccccc2)CC1,-8.7
Cc1sc(NC(=O)C2CCCCC2C(=O)O)c(C(N)=O)c1-c1ccccc1 (centres undefined),2.2
Fc1ccccc1N1CCN(Cc2nc(-c3ccc(Cl)cc3Cl)no2)CC1,0.1
O=C(c1ccccc1)c1nn(-c2ccc(Cl)cc2)c(=O)cc1C(F)(F)F,1.0
CC1CC(C)CN(Cc2nc(N)nc(Nc3ccccc3)n2)C1 (centres undefined),-2.7

# High-throughput results from PubChem.
